Results as given in the supplement of paper PMC3334620.
Whole data set: some 33,000 sequences, median “E-score (-0.5 to 0.5)” near -0.0034, cut for the highest 2% near 0.25. The full list was thinned out, with the highest values kept by preference.

Target: T1, Yap3 (UniProt P38749)
T1 sequence: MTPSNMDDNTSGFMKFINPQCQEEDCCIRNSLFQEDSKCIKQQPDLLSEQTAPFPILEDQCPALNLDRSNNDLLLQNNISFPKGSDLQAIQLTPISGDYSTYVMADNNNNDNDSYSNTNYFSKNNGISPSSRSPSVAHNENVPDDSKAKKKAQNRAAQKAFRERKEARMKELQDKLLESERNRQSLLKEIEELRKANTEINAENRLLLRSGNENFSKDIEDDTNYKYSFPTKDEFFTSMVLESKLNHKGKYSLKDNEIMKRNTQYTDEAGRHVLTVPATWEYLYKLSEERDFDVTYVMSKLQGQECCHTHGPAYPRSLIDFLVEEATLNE
Assay: PBM E-score (8-mer binding enrichment) (E-score (-0.5 to 0.5)); higher = stronger / more preferred TF binding
Conditions: protein concentration: 100 nM; construct: GST-full length
Procedure: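 Universal 'all 10-mer' protein binding microarrays (Agilent AMADID 015681) probed with GST-tagged S. cerevisiae TFs (full-length or DBD) made by in vitro transcription/translation (PURExpress), about 100-200 nM. Bound TF was detected with fluorescent anti-GST. Each ungapped 8-mer (which stands for itself and its reverse complement) is scored by the PBM enrichment score (E-score), a modified Wilcoxon-Mann-Whitney statistic from -0.5 to +0.5, computed with the Universal PBM Analysis Suite. Scale: above 0.35 generally sequence-specific binding.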

Row | Sequence | PBM E-score
1 | TGTATAAA | 0.211
2 | CTACGTCA | -0.0902
3 | AGCTTTCC | -0.0722
4 | AGGGAGTC | -0.235
5 | ATTAATCC | 0.0925
6 | CACATTAG | -0.0914
7 | CACCTCTA | 0.158
8 | ATCAGTAG | 0.0393
9 | ACAGACAA | 0.285
10 | AATAGAAC | 0.16
11 | CTGAGACA | -0.0945
12 | CTACGTTA | 0.0868
13 | GCGAAGGA | -0.201
14 | ATTTAATA | 0.302
15 | ACTCACCA | -0.0571
16 | CGATCGAC | 0.14
17 | GCGCACCA | -0.0312
18 | AGTTAATA | 0.264
19 | AATGATAA | 0.177
20 | GTGACTCA | 0.0409
21 | TATCAAAA | 0.23
22 | GCTCCTAA | -0.265
23 | TCACGTAA | 0.359
24 | ACGAAAAG | 0.153
25 | AGGCTAGG | -0.199

Row | Sequence | PBM E-score
26 | GGACTGTA | -0.0642
27 | GCTGCATA | 0.0463
28 | TGAGTAAA | 0.161
29 | ATTTATAG | 0.206
30 | CACGGCCG | -0.0612
31 | CCTTATGA | 0.113
32 | TATGGTCA | 0.0184
33 | AATATGTA | 0.222
34 | AGAATTCT | 0.124
35 | GAACCCAC | 0.028
36 | CATTGAAC | 0.07
37 | AGTATTTA | 0.16
38 | ACAAGGAT | 0.113
39 | CTGTAAGC | -0.0121
40 | ATCTACTA | 0.185
41 | AGTCGACT | 0.277
42 | AATCAATG | 0.2
43 | TATAAATA | 0.301
44 | ATGTAATA | 0.371
45 | AACAAAAC | 0.239
46 | ACACCCTG | -0.133
47 | TCTATAAA | 0.111
48 | GATTACAA | 0.154
49 | CTATCTCA | -0.0511
50 | AGAAGGTA | 0.28

Row | Sequence | PBM E-score
51 | CGCGAGAG | -0.0457
52 | CGTTTTAA | 0.126
53 | ATCTGTTG | -0.0152
54 | AAGTCCGC | -0.104
55 | AAGTAAAT | 0.26
56 | GGATAAAA | 0.194
57 | ATAAGAAT | 0.207
58 | AAAGGCAG | -0.0629
59 | ATGAGAAA | 0.181
60 | ACGTCCTA | 0.00661
61 | AGTAAATG | 0.0753
62 | CTGTATGC | -0.0877
63 | AAAATAAC | 0.0743
64 | GACAAATC | 0.175
65 | GTTATTCA | 0.193
66 | GGTATTTA | 0.104
67 | AGTAATGA | 0.208
68 | ATCCTATA | 0.26
69 | AAATGGAA | 0.0788
70 | GGCTTATA | -0.00779
71 | CAACATAA | 0.297
72 | GAATATTA | 0.263
73 | TAACGCTA | 0.023
74 | CATTTTAC | 0.332
75 | AAAGAGAT | -0.0227

Row | Sequence | PBM E-score
76 | CGTAATGC | 0.203
77 | AGTAACGA | -0.0656
78 | AACAAAAG | 0.164
79 | CCTATAAC | -0.0793
80 | CTACTCTC | -0.0538
81 | TGCTAGAA | -0.0446
82 | AATTAGTA | 0.369
83 | CGCGCTTA | 0.265
84 | CGCCAACC | -0.193
85 | AATTAGGG | -0.107
86 | GCTGTGCA | -0.205
87 | CAAATGAA | 0.14
88 | GGGCTGCA | -0.195
89 | GTATATTA | 0.211
90 | CCGCGCGA | 0.0991
91 | AACATAAG | 0.308
92 | AGTTACAC | 0.0567
93 | TGCGTGAA | 0.107
94 | AGCAACGA | 0.117
95 | ACTTTACA | 0.052
96 | ACGAACTC | 0.0654
97 | ACTATATG | 0.193
98 | ATTAAATC | 0.211
99 | TATATATA | 0.304
100 | CCCTTGAC | -0.0534

Row | Sequence | PBM E-score
101 | ACACCACA | 0.0359
102 | ATTACGCC | 0.0197
103 | CAAAATTA | 0.163
104 | AATACACG | 0.0582
105 | AATACAAG | 0.24
106 | GCGATTAA | 0.216
107 | ATAGAGAT | 0.166
108 | CCTTTGTA | -0.135
109 | AATTTAGT | 0.21
110 | ACAGGGTG | -0.126
111 | GCATAAAA | 0.147
112 | ATGGTATG | 0.00998
113 | ACTAAGAT | 0.255
114 | AAATCCAC | 0.0662
115 | ATTCGTTA | 0.25
116 | ATTAGTCC | 0.207
117 | CTTTATTA | 0.199
118 | GGAATCTA | 0.0443
119 | GTACATTA | 0.0635
120 | AGCACGTG | 0.127
121 | ACAATATA | 0.302
122 | GGAGAAGA | -0.148
123 | ATTATTTC | 0.302
124 | AATATGAA | 0.279
125 | ACTCTACC | 0.0336

Row | Sequence | PBM E-score
126 | AGTAGTGG | 0.0946
127 | CACATTAC | 0.276
128 | GAATATAA | 0.195
129 | CTATATAC | 0.367
130 | TCGGTTAA | 0.168
131 | CCTGGGTA | -0.172
132 | AATATAAG | 0.353
133 | CGAGTGTA | -0.0629
134 | CTAATCAC | 0.271
135 | GAAAAACA | 0.094
136 | ATTGTATA | 0.298
137 | AAATAATC | 0.0637
138 | GCCAGTAA | -0.206
139 | ACCTAATA | 0.274
140 | AGGTAATA | 0.294
141 | AATAGTAA | 0.258
142 | GCATAATA | 0.283
143 | CAGAGAAA | 0.278
144 | CTAGAGAG | -0.139
145 | CTCGAACC | -0.0728
146 | AATATCAG | 0.121
147 | CCGCCTGC | -0.278
148 | CCTTCATC | -0.195
149 | ATTATTTG | 0.197
150 | ATTTATTA | 0.277

Row | Sequence | PBM E-score
151 | CATAAGAG | -0.071
152 | CCCAACGA | -0.0115
153 | CGGGGTAC | -0.251
154 | AGGATTAC | 0.125
155 | ATTTGTAC | 0.0689
156 | GCTCCTCC | -0.294
157 | ATAGAAAA | 0.217
158 | CACCCGAA | 0.0804
159 | CACAAATA | 0.152
160 | ACAGATCC | 0.145
161 | CGGCTCTA | -0.067
162 | AGTTGAAC | 0.00888
163 | CGTACAAA | 0.108
164 | ATCGCTGG | -0.223
165 | AATGAGAC | -0.0964
166 | AGTGCTCG | -0.11
167 | AATCGCGA | 0.255
168 | AAAAAATG | 0.209
169 | ATACATAT | 0.286
170 | CATCAGAC | -0.133
171 | TACTAAGA | 0.242
172 | CATGTTGA | 0.255
173 | CTAAAGAA | 0.0205
174 | GAAAAATA | 0.114
175 | AATCCGGG | -0.242

Row | Sequence | PBM E-score
176 | CAAACGAA | 0.0114
177 | AGCGCACG | -0.0432
178 | ACCTGCTG | 0.0821
179 | ATCTCTGC | 0.0777
180 | GTAATTTA | 0.238
181 | ATTATTTA | 0.289
182 | CTACGTAA | 0.135
183 | CAAATATC | 0.285
184 | CTACTCTA | 0.148
185 | CCTATTGA | 0.0457
186 | CCAATATA | 0.0353
187 | CATTAAAA | 0.281
188 | TTCAAAAA | 0.0865
189 | ACTAGCGC | 0.0683
190 | TGGTATAA | 0.268
191 | AATGTTGA | 0.0691
192 | GCTATATA | 0.101
193 | CATGTTGC | -0.0984
194 | AATTATCA | 0.288
195 | TAATATTA | 0.347
196 | CGACCCAG | -0.23
197 | CAAATCAA | 0.267
198 | ATTTTCTC | 0.0752
199 | ACATGTAC | 0.112
200 | AATGAGCA | -0.00708

Row | Sequence | PBM E-score
201 | ATTCAGAA | 0.0683
202 | AATCAGGA | 0.0679
203 | AGCCAACG | 0.0109
204 | CGCGTAAA | 0.255
205 | GATGTCCC | -0.134
206 | TTATCAAA | 0.283
207 | CTGTGGCC | -0.361
208 | AAGGAAAA | 0.156
209 | CCGAGCGC | 0.00891
210 | ATACCTAT | 0.124
211 | GAACTAAA | 0.0567
212 | GAAAGATA | 0.217
213 | CCAAGAAA | -0.00981
214 | ATGAAAAG | 0.122
215 | ACAGGTCG | -0.0506
216 | GAAACGAA | 0.255
217 | ATGACTAC | 0.0437
218 | ATTGGGGC | -0.0386
219 | GTAATAAC | 0.188
